Source: PubChem BioAssay (several laboratories)
Sampled rows, rich in hits. Any-hit rate of the full collection: about 3.8%.
Beta2AR agonist: beta2AR agonists driving receptor internalization, primary screen, cell-based, FAP fluorogen, flow cytometry; Am2.2-beta2AR cells; response, % (concentration not given with the values); actives 0.43% (n = 340,000); AID 504454, 2011;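 active = response above a set limit, near 3 SD of response in nonfluorescent compounds, cut at about 42% in these data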
Target sequence (P07550 whole entry, looked up): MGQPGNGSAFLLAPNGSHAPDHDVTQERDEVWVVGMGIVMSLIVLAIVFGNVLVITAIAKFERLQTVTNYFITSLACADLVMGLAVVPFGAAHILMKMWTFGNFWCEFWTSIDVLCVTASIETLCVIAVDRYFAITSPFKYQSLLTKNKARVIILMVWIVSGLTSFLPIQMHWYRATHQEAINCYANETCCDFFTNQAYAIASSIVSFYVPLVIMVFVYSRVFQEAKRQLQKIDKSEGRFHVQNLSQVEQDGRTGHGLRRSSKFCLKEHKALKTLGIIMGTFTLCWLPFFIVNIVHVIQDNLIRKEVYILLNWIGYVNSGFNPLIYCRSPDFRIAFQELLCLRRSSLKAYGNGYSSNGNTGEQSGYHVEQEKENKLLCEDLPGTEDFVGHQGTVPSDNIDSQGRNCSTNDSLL
TIM10 inh: growth inhibitors of isogenic TIM10 control yeast, primary screen, counter-screen for tim10-1 yeast inhibitor project, luminescence, uHTS; S. cerevisiae TIM10 strain growth, BacTiter-Glo luminescence, 24 h; inhibition, % at 10 µM; actives 1.4% (n = 330,000); AID 463195, 2010;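 active = inhibition of 40% or more at the single tested concentration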;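 note: wild-type TIM10 isogenic control strain grown at permissive 25 °C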
tim23-1 inh: growth inhibitors of tim23-1 mutant yeast, primary screen, luminescence, uHTS | S. cerevisiae tim23-1 growth, BacTiter-Glo luminescence, 24 h | inhibition, % at 20 µM | actives 1.3% (n = 330,000);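 active = growth inhibition of the mutant yeast at or above 50%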;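 note: temperature-sensitive mutant grown at 25 °C; plate controls were DMSO-treated mutant yeast for no effect and medium wells lacking yeast for full effect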
PfHsp90 yeast 2: growth inhibition of PfHsp90-expressing yeast, primary screen, antimalarial PfHsp90 inhibitor project, S. cerevisiae, BacTiter-Glo luminescence, single point, set 2 | BacTiter-Glo ATP, 48 h; yeast lacking PDR1 and PDR3 efflux regulators | AID 504621, 2011 | inhibition, % at 9.4 µM | actives 0.32% (n = 310,000);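 active = every replicate shows inhibition above about 80%, whatever the replicate mean, limit read from the data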;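 note: 0% = DMSO neutral controls and 100% = 20 µM radicicol positive controls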
tim10-1 inh: growth inhibitors of tim10-1 mutant yeast, primary screen, luminescence, uHTS; S. cerevisiae tim10-1 ts strain growth, BacTiter-Glo, 24 h; inhibition, % at 20 µM; actives 2.2% (n = 330,000); AID 463190, 2010;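 active = inhibition of at least 40%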;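 note: mutant grown at 25 °C; 0% = DMSO wells with yeast and 100% = wells holding no yeast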
tim10-1 confirm: growth inhibitors of tim10-1 mutant yeast, confirmation, single concentration, luminescence, S. cerevisiae; actives 56% (n = 7,400); inhibition, % at 20 µM; S. cerevisiae tim10-1 ts strain growth, BacTiter-Glo, 24 h; shares compounds with tim10-1 inh;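 active = inhibition of yeast growth at or above a set limit in either of two repeat tests at 20 µM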;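 note: tim10-1 mutant grown at permissive 25 °C to find synthetic lethal compounds; 0% = DMSO yeast wells and 100% = medium wells without yeast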
* marks the source's active call; other numbers are inactive results; . = no result shown.

SMILES	Beta2AR agonist	TIM10 inh	tim23-1 inh	PfHsp90 yeast 2	tim10-1 inh	tim10-1 confirm
CC1CC2(NC(=O)NC2=O)C(C)CN1C (stereo unspecified)	-0.2	-13.1	4.0	-5.3	4.2	.
CN(C)CCC(=O)C(Cc1ccccc1)c1ccccc1 (stereo unspecified)	10.1	22.7	31.2	-23.1	45.1*	45.0*
O=C(C1CCCN(c2ncnc3c2nc2n3CCCCC2)C1)N1CCN(c2cccc(Cl)c2)CC1 (stereo unspecified)	3.8	8.2	23.5	-1.8	41.2*	4.0
O=[N+]([O-])c1ccc(Nc2nc(NCCO)nc(N3CCCC3)n2)cc1	3.1	6.3	7.5	8.0	36.8	.
CN(C(=O)c1cccc(NC(=O)Cc2ccc(NC(=O)C3CCN(C(=O)C4CC4)CC3)cc2)c1)C1CCCC1	2.7	.	.	7.1	.	.
COc1ccc(C(NC(C)=O)c2ccc3cccnc3c2O)c(OC)c1 (stereo unspecified)	-4.0	0.9	-11.1	.	14.1	.
Cc1cc(C)c2nc(N(CCN(C)C)C(=O)c3ccc(S(=O)(=O)N(C)CC4CCCO4)cc3)sc2c1 (stereo unspecified)	2.4	14.9	21.6	-27.5	42.1*	3.1
c1csc(-c2nnc(Cc3cccc4ccccc34)o2)c1	-6.9	5.5	25.7	.	45.2*	22.5
C=CCSc1nc(N(CC)CC)c2sccc2n1	0.7	19.1	37.2	-7.5	43.6*	28.4
Cc1ccc(CN2CCSc3ccc(C(=O)NCC4CCCO4)cc32)cc1 (stereo unspecified)	5.7	21.3	44.4	-14.0	41.1*	16.5
COc1ccc(OC)c(NC(=O)CSc2ccc3nnc(-c4ccccn4)n3n2)c1	0.3	-10.0	9.1	4.5	4.7	.
CC(O)C(NS(=O)(=O)c1ccc2ccccc2c1)C(=O)OCC(=O)Nc1ccccc1OC(F)F (stereo unspecified)	21.0	.	.	-1.6	.	.
Cc1ccc(SCc2[nH]nc3c2C(c2ccc(C)o2)C(C#N)=C(N)O3)cc1 (stereo unspecified)	2.6	23.4	40.6	0.1	41.6*	37.8*
Cc1ccccc1C(=O)Nc1cccc(C(=O)N/N=C/c2cc(Cl)cc([N+](=O)[O-])c2O)c1	5.5	18.3	8.4	-38.6	41.2*	21.5
OCCN1CCN(c2ncnc3c2sc2nc(N4CCOCC4)c4c(c23)CCC4)CC1	18.4	16.1	17.1	21.9	24.1	.
CC(C)(C)c1ccc2c(c1)OC(C(=O)N/N=C\c1ccc[nH]1)CO2 (stereo unspecified)	2.5	-40.6	34.3	0.1	42.2*	-102.8
C=C1CC[C@@H]2[C@](C)(CO)[C@H](O)CC[C@@]2(C)[C@@H]1/C=C/C1=CCOC1=O	-6.5	2.5	20.7	10.6	97.9*	4.8
Cc1nn(-c2ccc(Cl)cc2)c2[nH]c(CCl)cc(=O)c12	9.2	31.2	47.0	-27.9	62.5*	31.8*
COc1ccc(CN2C(=O)C(CC(C)C)Nc3ncnc(N4CCN(c5ccccc5)CC4)c32)cc1 (stereo unspecified)	4.1	26.4	35.2	-7.9	42.7*	22.9
COc1cccc(/C=N/NC(=O)C(=O)NCc2ccco2)c1O	3.6	30.6	37.2	-8.2	58.2*	13.8
COc1cccc(-c2csc(N3CCN(C(=S)Nc4ccccc4Cl)CC3)n2)c1	20.5	29.1	25.0	-30.8	43.7*	34.0*
O=S(=O)(c1ccc(F)cc1)N1CCN(CC(O)COc2ccccc2F)CC1 (stereo unspecified)	2.0	-3.7	15.1	12.3	10.3	.
COc1ccc(C2=NN(C(=O)CSc3nnc(-c4ccccc4F)o3)C(c3ccco3)C2)cc1 (stereo unspecified)	0.1	26.2	42.4	3.2	47.5*	37.5*
CCC1CCCCN1C(=O)CSc1nnc(CNC(=O)COc2ccc(Cl)cc2)o1 (stereo unspecified)	-5.5	23.8	26.1	22.7	40.2*	19.9
CCOc1ccc(NC(=O)CCc2c(C)nn(-c3ccc(N4CCCCC4)nn3)c2C)cc1	-6.9	-14.2	25.6	11.2	25.2	.
SMILES	Beta2AR agonist	TIM10 inh	tim23-1 inh	PfHsp90 yeast 2	tim10-1 inh	tim10-1 confirm
O=C(NCc1nc2ccccc2[nH]1)c1cc2ccccc2oc1=O	-14.7	23.6	6.1	21.2	41.3*	21.0
O=C(CN1C(=O)NC2(CCCCCC2)C1=O)c1cccs1	3.5	2.7	9.5	.	4.1	.
COc1cc(/C=C/C(=O)Nc2ccc(S(=O)(=O)Nc3ncccn3)cc2)ccc1OCC#N	7.4	.	.	7.7	.	.
CCOC(=O)[C@H]1[C@H]2COc3ccc(C)cc3[C@@H]2N2C(=O)CN(C)C(=O)[C@@]12C	-2.2	.	.	-32.9	.	.
CCC(=NCc1ccccc1)c1c(C(F)(F)F)[nH]n(-c2nc3ccccc3s2)c1=O	-6.2	17.8	37.8	2.7	45.7*	35.3*
Cc1cc(NS(=O)(=O)c2ccc(C3CCCCC3)cc2)no1	1.9	12.9	35.0	-133.7	41.2*	19.8
CC(C)(C)C(=O)/C=c1\[nH]c(=O)/c(=C\c2ccccc2F)s1	-8.0	27.3	-1.4	-9.2	13.7	.
O=C(c1ccco1)N1CCN(c2ncnc3scc(-c4cccs4)c23)CC1	-5.3	9.8	37.7	30.9	45.6*	29.6
CN(C)S(=O)(=O)c1cccc(NC(=O)/C=C/c2ccc(S(=O)(=O)N3CCOCC3)cc2)c1	12.2	3.5	4.7	-7.4	1.7	.
CN(C)CCNC(=O)C(c1ccccc1)c1ccccc1	-6.8	6.6	-2.0	5.4	4.5	.
CCOc1ccc(CCNC(=O)c2cc3c(s2)CS(=O)(=O)C3)cc1OCC	5.6	6.1	-6.0	-1.6	-5.5	.
Cc1c(C(=O)NCCSc2ccc(Cl)cc2)cccc1[N+](=O)[O-]	-2.3	29.8	38.3	-18.6	41.3*	37.0*
Cc1cc(N2O[C@H]3C=C[C@@H]2C3)no1	-2.2	-11.8	31.1	-6.1	18.3	.
CCN(CC)S(=O)(=O)c1ccc(NC(=O)C2CC(=O)N(c3ccc4c(c3)OCCO4)C2)cc1 (stereo unspecified)	1.5	.	.	-31.2	.	.
CCc1ccc(/C=C(\C#N)C(=O)NC2CCS(=O)(=O)C2)cc1 (stereo unspecified)	3.7	12.4	34.8	-2.6	21.8	.
C(=N\N(Cc1ccccc1)c1ccccc1)/c1cccnc1	-15.8	-0.6	20.1	-20.1	-4.0	.
COc1ccc(C(=S)N2CCCCCC2)cc1	-3.5	-4.4	4.1	.	40.2*	11.1
CNC(=O)c1nnsc1S(=O)(=O)c1ccc(Cl)cc1	48.5*	22.8	32.4	-118.0	57.9*	46.5*
CC(/C=N/Nc1ncc(C)c(=O)[nH]1)=C\c1ccccc1	7.0	13.7	6.2	-4.1	41.2*	20.0
